Data from PubChem BioAssay (NCI).
This is part of a sample that, as a whole, favours compounds with a hit. Of some 83,000 tested, about 20% had one in any assay.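 Note: values are percent growth. 100 is the growth of untreated cells, values between 100 and 0 indicate rising inhibition; between -100 and 0 indicates cell death.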 Active and inactive are the calls of the source. The calls were made as follows: active = growth percent below 10; inactive = the rest.

Tests used:
Assay in all cases: NCI-60 one-dose screen, 48 h (100 = growth as untreated, 0 = no growth, -100 = all killed)
Conditions in all cases: 10 µM unless noted
NCI-H23 lung = system: NCI-H23 lung
NCI-H226 lung = system: NCI-H226 lung
NCI-H322M lung = system: NCI-H322M lung
HOP-62 NSCLC = system: HOP-62 NSCLC
NCI-H460 lung = system: NCI-H460 lung
NCI-H522 lung = system: NCI-H522 lung
A549/ATCC NSCLC = system: A549/ATCC NSCLC
786-0 renal = system: 786-0 renal
COLO 205 colon = system: COLO 205 colon
DU-145 prostate = system: DU-145 prostate
K-562 leukemia = system: K-562 leukemia
MALME-3M melanoma = system: MALME-3M melanoma
MDA-MB-231 breast = system: MDA-MB-231 breast
RXF 393 renal = system: RXF 393 renal
SF-268 CNS = system: SF-268 CNS
SF-295 CNS = system: SF-295 CNS
SF-539 CNS = system: SF-539 CNS
UACC-257 melanoma = system: UACC-257 melanoma
M14 melanoma = system: M14 melanoma

Measured: growth

O=C(Nc1ccc(Cl)cc1)c1cc(-c2ccc(Cl)cc2)c2sc(=O)[nH]c2n1
inactive: DU-145 prostate 16.5% | SF-268 CNS 14.1%
active: NCI-H23 lung 2.31% | NCI-H226 lung 0.841% | NCI-H322M lung 6.21% | HOP-62 NSCLC -19% | NCI-H460 lung -5.14% | NCI-H522 lung -26.3% | A549/ATCC NSCLC 1.59% | 786-0 renal 6.31% | COLO 205 colon -52.1% | K-562 leukemia -12.8% | MALME-3M melanoma -13.8% | MDA-MB-231 breast -30.9% | RXF 393 renal -3.38% | SF-295 CNS -12.5% | SF-539 CNS 7.84% | UACC-257 melanoma -24.9% | M14 melanoma 8.92%

COc1cc(NCCC2CCCCN2)c2ncccc2c1OC (stereo not given)
inactive: NCI-H23 lung 49.1% | NCI-H226 lung 117% | NCI-H322M lung 116% | HOP-62 NSCLC 102% | NCI-H460 lung 80.3% | A549/ATCC NSCLC 82.1% | 786-0 renal 90.1% | COLO 205 colon 78.1% | DU-145 prostate 87.5% | K-562 leukemia 64.7% | MALME-3M melanoma 134% | MDA-MB-231 breast 74.2% | RXF 393 renal 111% | SF-268 CNS 92.9% | SF-295 CNS 110% | SF-539 CNS 92% | UACC-257 melanoma 66.3% | M14 melanoma 92.1%
active: NCI-H522 lung -7.89%

CSc1nc(N)c2[nH]c(-c3cc4ccccc4[nH]c3=O)nc2n1
inactive: NCI-H23 lung 83.9% | NCI-H226 lung 105% | NCI-H322M lung 67% | HOP-62 NSCLC 115% | NCI-H460 lung 60.4% | NCI-H522 lung 57.2% | A549/ATCC NSCLC 70.8% | 786-0 renal 72.1% | COLO 205 colon 97.9% | DU-145 prostate 72.6% | K-562 leukemia 92.7% | MALME-3M melanoma 90.7% | MDA-MB-231 breast 98.8% | RXF 393 renal 76.8% | SF-268 CNS 78.2% | SF-295 CNS 99.2% | SF-539 CNS 102% | UACC-257 melanoma 104% | M14 melanoma 77.4%

CCCCCCCCCCCC1=NC(C)(C)CN1CC(C)O (stereo not given)
active: COLO 205 colon -97.5% | K-562 leukemia -44.6% | M14 melanoma -2.07%
inactive: NCI-H23 lung 64.1% | NCI-H226 lung 92.8% | NCI-H322M lung 92.2% | HOP-62 NSCLC 60.2% | NCI-H460 lung 62.6% | NCI-H522 lung 57% | A549/ATCC NSCLC 85.4% | 786-0 renal 69.1% | DU-145 prostate 80.1% | MALME-3M melanoma 79% | MDA-MB-231 breast 44% | RXF 393 renal 28.9% | SF-268 CNS 60.1% | SF-295 CNS 93.3% | SF-539 CNS 63.8% | UACC-257 melanoma 59.5%

C=C1C(=O)O[C@H]2[C@H]1CC/C(COC(=O)NCc1cccc(OC)c1)=C\CC[C@@]1(C)O[C@@H]21
active: NCI-H522 lung -70.3% | 786-0 renal -48.9% | COLO 205 colon -71.3% | K-562 leukemia 4.46% | MALME-3M melanoma -26.4% | RXF 393 renal -57.1% | M14 melanoma -7.62%
inactive: NCI-H23 lung 73.4% | NCI-H226 lung 67.3% | NCI-H322M lung 90.6% | HOP-62 NSCLC 65.6% | NCI-H460 lung 55% | A549/ATCC NSCLC 50.7% | DU-145 prostate 19.7% | MDA-MB-231 breast 64.4% | SF-268 CNS 58.2% | SF-295 CNS 71.5% | SF-539 CNS 21.4% | UACC-257 melanoma 25.4%

COc1ccc(NC(=O)c2sc3c(=O)[nH]c(C(F)(F)F)nc3c2C)cc1
inactive: NCI-H23 lung 93.4% | NCI-H226 lung 97.7% | NCI-H322M lung 107% | HOP-62 NSCLC 107% | NCI-H460 lung 115% | NCI-H522 lung 79.5% | A549/ATCC NSCLC 95.2% | 786-0 renal 103% | COLO 205 colon 114% | DU-145 prostate 118% | K-562 leukemia 102% | MALME-3M melanoma 102% | MDA-MB-231 breast 112% | RXF 393 renal 117% | SF-268 CNS 108% | SF-295 CNS 111% | SF-539 CNS 114% | UACC-257 melanoma 105% | M14 melanoma 116%

COc1cc(NCC(O)CN(CC(C)C)CC(C)C)c2ncccc2c1 (stereo not given)
inactive: NCI-H23 lung 82% | NCI-H226 lung 74.9% | NCI-H322M lung 95.6% | HOP-62 NSCLC 84.8% | NCI-H460 lung 95.4% | NCI-H522 lung 55.9% | A549/ATCC NSCLC 91.6% | 786-0 renal 85% | COLO 205 colon 81% | DU-145 prostate 113% | K-562 leukemia 59.6% | MALME-3M melanoma 89.6% | MDA-MB-231 breast 85.5% | RXF 393 renal 51.5% | SF-268 CNS 98.5% | SF-295 CNS 91.9% | SF-539 CNS 102% | UACC-257 melanoma 77.2% | M14 melanoma 87.7%

COc1ncnc2[nH]cc(CN3CCN(c4ccc(F)cc4)CC3)c12
inactive: NCI-H23 lung 98.4% | NCI-H226 lung 103% | NCI-H322M lung 107% | HOP-62 NSCLC 107% | NCI-H460 lung 108% | NCI-H522 lung 95.1% | A549/ATCC NSCLC 96.5% | 786-0 renal 103% | COLO 205 colon 116% | DU-145 prostate 116% | K-562 leukemia 108% | MALME-3M melanoma 103% | MDA-MB-231 breast 117% | RXF 393 renal 111% | SF-268 CNS 104% | SF-295 CNS 98.1% | SF-539 CNS 108% | UACC-257 melanoma 99.8% | M14 melanoma 106%

CC1=C(O)C(=O)CC1
inactive: NCI-H23 lung 96.3% | NCI-H226 lung 100% | NCI-H322M lung 103% | HOP-62 NSCLC 120% | NCI-H460 lung 109% | NCI-H522 lung 115% | A549/ATCC NSCLC 88.8% | 786-0 renal 105% | COLO 205 colon 116% | DU-145 prostate 112% | K-562 leukemia 106% | MALME-3M melanoma 104% | MDA-MB-231 breast 108% | RXF 393 renal 102% | SF-268 CNS 110% | SF-295 CNS 94.9% | SF-539 CNS 111% | UACC-257 melanoma 97.4% | M14 melanoma 105%

O=c1oc2ccccc2cc1-c1cc(-c2ccc(-c3cc(-c4cc5ccccc5oc4=O)nc(-c4cc5ccccc5oc4=O)c3)cc2)cc(-c2cc3ccccc3oc2=O)n1
inactive: NCI-H23 lung 98.5% | NCI-H226 lung 97.8% | NCI-H322M lung 108% | HOP-62 NSCLC 93.3% | NCI-H460 lung 106% | NCI-H522 lung 97% | A549/ATCC NSCLC 101% | 786-0 renal 107% | COLO 205 colon 103% | DU-145 prostate 107% | K-562 leukemia 94.8% | MALME-3M melanoma 98.3% | MDA-MB-231 breast 94.4% | RXF 393 renal 118% | SF-268 CNS 104% | SF-295 CNS 111% | SF-539 CNS 93.2% | UACC-257 melanoma 103% | M14 melanoma 103%

CC(CN1CCN(CC(C)Nc2ccnc3cc(Cl)ccc23)CC1)Nc1ccnc2cc(Cl)ccc12 (stereo not given)
inactive: NCI-H23 lung 62.3% | NCI-H226 lung 26.6% | NCI-H322M lung 20.7% | A549/ATCC NSCLC 15.7% | DU-145 prostate 30% | SF-268 CNS 16.7%
active: HOP-62 NSCLC -18.4% | NCI-H460 lung -30.4% | NCI-H522 lung -29.4% | 786-0 renal -9.83% | COLO 205 colon -85% | K-562 leukemia -21.9% | MALME-3M melanoma -55.5% | MDA-MB-231 breast -19% | RXF 393 renal -69.4% | SF-295 CNS -48.2% | SF-539 CNS -82.4% | UACC-257 melanoma -61.4% | M14 melanoma -88%

Cc1c(C(=O)CCl)c(=O)n(-c2ccccc2)n1C
active: NCI-H522 lung -34.4%
inactive: NCI-H23 lung 72.7% | NCI-H226 lung 104% | NCI-H322M lung 101% | HOP-62 NSCLC 105% | NCI-H460 lung 81.2% | A549/ATCC NSCLC 83.5% | 786-0 renal 88.6% | COLO 205 colon 48.7% | DU-145 prostate 42.4% | K-562 leukemia 53% | MALME-3M melanoma 48.1% | MDA-MB-231 breast 97.7% | RXF 393 renal 38.7% | SF-268 CNS 84.5% | SF-295 CNS 87.3% | SF-539 CNS 71.7% | UACC-257 melanoma 52.1% | M14 melanoma 52.3%

COc1cc([N+](=O)[O-])cc(OC)c1OC
inactive: NCI-H23 lung 107% | NCI-H226 lung 112% | NCI-H322M lung 109% | HOP-62 NSCLC 110% | NCI-H460 lung 109% | NCI-H522 lung 83.8% | A549/ATCC NSCLC 110% | 786-0 renal 104% | COLO 205 colon 127% | DU-145 prostate 115% | K-562 leukemia 101% | MALME-3M melanoma 97.8% | MDA-MB-231 breast 112% | RXF 393 renal 124% | SF-268 CNS 110% | SF-295 CNS 110% | SF-539 CNS 114% | UACC-257 melanoma 114% | M14 melanoma 108%

NS(=O)(=O)c1ccc(CCn2c(SCC(=O)N/N=C/c3cc4ccccc4[nH]3)nc3ccccc3c2=O)cc1
inactive: NCI-H23 lung 58.8% | NCI-H226 lung 76.6% | NCI-H322M lung 83.7% | HOP-62 NSCLC 68.7% | NCI-H460 lung 30.4% | NCI-H522 lung 19.5% | A549/ATCC NSCLC 84.3% | 786-0 renal 78.9% | COLO 205 colon 74.4% | DU-145 prostate 64.8% | K-562 leukemia 27.5% | MALME-3M melanoma 38.8% | MDA-MB-231 breast 61.7% | RXF 393 renal 91% | SF-268 CNS 89.2% | SF-295 CNS 90.9% | SF-539 CNS 82.8% | UACC-257 melanoma 82.6% | M14 melanoma 74%

NNC(=O)CSc1nc2scc(-c3ccccc3)c2c(=O)n1-c1ccccc1
active: RXF 393 renal -50.2%
inactive: NCI-H23 lung 101% | NCI-H226 lung 84% | NCI-H322M lung 122% | HOP-62 NSCLC 91.4% | NCI-H460 lung 110% | NCI-H522 lung 91.4% | A549/ATCC NSCLC 115% | 786-0 renal 86.8% | COLO 205 colon 107% | DU-145 prostate 111% | K-562 leukemia 89.9% | MALME-3M melanoma 155% | MDA-MB-231 breast 86.6% | SF-268 CNS 85.6% | SF-295 CNS 144% | SF-539 CNS 96.5% | UACC-257 melanoma 129% | M14 melanoma 112%
